Test results published in PubChem BioAssay (Tox21).
Several values for one entry are separate records, joined by “and”; a condition that tells them apart may be missing. Equal values may be shown once. Results filed as inconclusive are left out. Entries that show only a call come without a potency. Some structures have more than one record in an assay (separate samples or runs), and their calls can disagree. Activity calls are given as the source filed them. Unless noted, calls follow the shape of the dose curve; as a rule, active = well fitted curve in the direction sought with a large enough effect in the repeat runs; inconclusive = weak or mixed curves; inactive = no such curve, though single readings can be large; an effect the other way counts as inactive or inconclusive.

Legend:
[1] = qHTS assay to identify small molecule antagonists of the thyroid receptor (TR) signaling pathway - cell viability counter screen (AID 743064); details: GH3.TRE-Luc viability, CellTiter-Fluor, 24 h; series mostly up to 70.3 µM; also: nearly all actives have a fitted effect of over 50% in size
In short: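 GH3.TRE-Luc rat pituitary cells dosed after 4 hr plating, co-stimulated with T3 at 1 nM final, incubated 23.5 h at 37 C. Viability measured in the same wells by CellTiter-Fluor fluorescence after 30 min further at 37 C.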

[2] = qHTS assay to identify small molecule antagonists of the thyroid receptor (TR) signaling pathway (AID 743065); details: GH3.TRE-Luc, T3-stimulated luciferase inhibition, 23.5 h; series mostly up to 70.3 µM; also: nearly all actives have a fitted effect of over 55% in size
In short: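 GH3.TRE-Luc rat pituitary cells carrying two TR response elements driving luciferase were plated for 4 h, given compound plus 1 nM T3 (final), and incubated 23.5 h at 37 C. ONE-Glo luminescence measured reporter inhibition; CellTiter-Fluor fluorescence tracked cytotoxicity.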

[3] = tested on: thyroid hormone receptor (rat, GH3 cells); test: qHTS assay to identify small molecule agonists of the thyroid receptor (TR) signaling pathway (AID 743066; calls by dose curve); details: GH3.TRE-Luc cells, TR agonist luciferase, 24 h; series mostly up to 83.9 µM
[4] = target: Estrogen receptor (Homo sapiens) (UniProt P03372); test: qHTS assay to identify small molecule antagonists of the estrogen receptor alpha (ER-alpha) signaling pathway (AID 743069; active = well fitted curve in the direction sought with a large enough effect in the signal ratio in the repeat runs, not every such curve was filed as active; the % refers to the signal ratio); details: HEK293 ER-alpha-UAS-bla, beta-lactamase ratio, antagonist mode; series mostly up to 69.4 µM
In short: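 A 17beta-estradiol challenge was applied right after compound transfer to ER-alpha-UAS-bla HEK293 cells previously kept in charcoal-stripped serum. Plates stood 18 hr at 37C and 5% CO2; fluorescence was read following 2 hr FRET substrate loading at room temperature.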

[5] = qHTS assay to identify small molecule antagonists of the estrogen receptor alpha (ER-alpha) signaling pathway - cell viability counter screen (AID 743074; calls by dose curve;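 also: HEK293 cells carrying ER-alpha-UAS-bla reporter stimulated with 17beta-estradiol; nearly all actives have a fitted effect of over 45% in size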); details: ERalpha-bla HEK293 viability, CellTiter-Glo luminescence, 18 h; series mostly up to 69.4 µM
[6] = target: Estrogen receptor (Homo sapiens) (UniProt P03372); test: qHTS assay to identify small molecule agonists of the estrogen receptor alpha (ER-alpha) signaling pathway (AID 743075; calls by dose curve;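 also: HEK293 GripTite cells with ER-alpha and UAS-driven beta-lactamase reporter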); details: HEK293 ER-alpha-UAS-bla, beta-lactamase FRET ratio, 18 h; series mostly up to 70.1 µM
[7] = qHTS assay to identify small molecule antagonists of the estrogen receptor alpha (ER-alpha) signaling pathway using the BG1 cell line - cell viability counter screen (AID 743081); details: BG1Luc4E2 viability, CellTiter-Fluor, 22 h; series mostly up to 70.3 µM;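 also: compound given together with 17beta-estradiol as the ER stimulus; nearly all actives have a fitted effect of over 45% in size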
Aromatase (Homo sapiens) = Aromatase (Homo sapiens) (UniProt P11511); test: qHTS assay to identify aromatase inhibitors (AID 743083); details: MCF-7 aro ERE, testosterone-driven ERE luciferase, 24 h; series mostly up to 70.3 µM; also: nearly all actives have a fitted effect of over 55% in size
[8] = qHTS assay to identify aromatase inhibitors - cell viability counter screen (AID 743084); details: MCF-7 aro ERE viability, CellTiter-Fluor, 24 h; series mostly up to 70.3 µM;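 also: cells stimulated with testosterone during compound exposure; nearly all actives have a fitted effect of over 55% in size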
[9] = target: Aryl hydrocarbon receptor (Homo sapiens) (UniProt P35869); test: qHTS assay to identify small molecule that activate the aryl hydrocarbon receptor (AhR) signaling pathway (AID 743085); details: HepG2 AhR-luc (HG2L7.5c1), luciferase, 24 h; series mostly up to 70.3 µM; also: nearly all actives have a fitted effect of over 15% in size; also: potency is read from the fitted curve at half-maximal effect;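 as to activation: HG2L7.5c1 human HepG2 liver cells with stably integrated DRE-driven firefly reporter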
In short: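 HepG2 cells stably carrying a 20-DRE firefly luciferase reporter (HG2L7.5c1) treated with compound for 24 hr at 37C. Luciferase read by ONE-Glo luminescence, with CellTiter-Fluor viability read first.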

[10] = qHTS assay to identify small molecule that activate the aryl hydrocarbon receptor (AhR) signaling pathway - cell viability counter screen (AID 743086); details: HepG2-AhR-luc viability, CellTiter-Fluor, 24 h; series mostly up to 70.3 µM;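 also: HepG2 liver cells carrying the AhR DRE luciferase reporter; nearly all actives have a fitted effect of over 45% in size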
In short: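 HepG2-AhR-luc (HG2L7.5c1) cells, 4000/well, were preincubated 5 h at 37C, exposed to compound in qHTS format for 24 hr at 37C, then given CellTiter-Fluor for 30 min; viability was read as fluorescence in the reporter wells.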

[11] = qHTS assay to identify small molecule antagonists of the peroxisome proliferator-activated receptor gamma (PPARg) signaling pathway - cell viability counter screen (AID 743194); details: PPARg-bla HEK293H viability, CellTiter-Glo luminescence, 17 h, co-treated with 50 nM rosiglitazone; series mostly up to 62.6 µM; also: nearly all actives have a fitted effect of over 55% in size
In short: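 PPARg-UAS-bla HEK293H cells were plated, rested 5 h at 37 C, then treated with compounds plus rosiglitazone (50 nM final) for 17 h at 37 C; viability was then read by CellTiter-Glo luminescence after 30 min at room temperature.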

[12] = qHTS assay for small molecule agonists of the antioxidant response element (ARE) signaling pathway (AID 743202; active = well fitted activation curve with a large enough effect in the signal ratio in the repeat runs, not every such curve was filed as active; the % refers to the signal ratio); details: HepG2 ARE-bla reporter, beta-lactamase FRET, 16 h; series mostly up to 73.3 µM
In short: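 Following a 16 h, 37 C exposure of reporter HepG2 cells (ARE-driven beta-lactamase, 2,000 cells/well) to compounds, FRET substrate was applied for 2 h at room temperature and fluorescence intensity recorded.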

[13] = qHTS assay for small molecule agonists of the antioxidant response element (ARE) signaling pathway - cell viability counter screen (AID 743203; calls by dose curve; also: nearly all actives have a fitted effect of over 55% in size); details: ARE-bla HepG2 viability, CellTiter-Glo luminescence, 16 h; series mostly up to 73.3 µM
In short: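 ATP content via CellTiter-Glo luminescence served as the viability measure. Cells: ARE-bla HepG2, 2,000 per well. Exposure: 16 hrs, 37C/5% CO2.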

[14] = qHTS assay for small molecule activators of the heat shock response signaling pathway - cell viability counter screen (AID 743209); details: HSE-bla HeLa viability, CellTiter-Glo luminescence, 5 h; series mostly up to 62.6 µM; also: nearly all actives have a fitted effect of over 50% in size
In short: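 Compounds dissolved in DMSO were added to overnight-plated HSE-bla HeLa cells and left 5 h at 37 C. Cell viability was quantified by luminescence using CellTiter-Glo.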

[15] = qHTS assay for small molecule activators of the heat shock response signaling pathway (AID 743210; active = well fitted activation curve with a large enough effect in the signal ratio in the repeat runs, with a control signal flat, not every such curve was filed as active; the % refers to the signal ratio); details: HeLa HSE-bla reporter, beta-lactamase ratio, 5 h; series mostly up to 62.6 µM
In short: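 Heat shock element–beta-lactamase HeLa reporter cells; qHTS with compounds for 5 h at 37 C; detection by FRET substrate fluorescence after 2.5 h at RT.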

[16] = target: Estrogen receptor (Homo sapiens) (UniProt P03372); test: qHTS assay to identify small molecule agonists of the estrogen receptor alpha (ER-alpha) signaling pathway using the BG1 cell line (AID 743079); details: BG1Luc4E2 cells, ERE-luciferase agonist, 22 h; series mostly up to 70.3 µM; also: nearly all actives have a fitted effect of over 20% in size
[17] = target: Peroxisome proliferator-activated receptor gamma (Homo sapiens) (UniProt P37231); test: qHTS assay to identify small molecule antagonists of the peroxisome proliferator-activated receptor gamma (PPARg) signaling pathway (AID 743191; calls by dose curve; also: nearly all actives have a fitted effect of over 30% in size); details: HEK293H PPARg-UAS-bla, beta-lactamase ratio, antagonist, 17 h; series mostly up to 62.6 µM
In short: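 GeneBLAzer PPARg UAS-bla HEK293H cells carrying a UAS-driven beta-lactamase reporter were plated at 3000 cells/well, preincubated 5 h at 37C, then given compound for 17 h at 37C; LiveBLAzer B/G FRET substrate was read after 1 h at room temperature.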

[18] = target: Peroxisome proliferator-activated receptor gamma (Homo sapiens) (UniProt P37231); test: qHTS assay to identify small molecule agonists of the peroxisome proliferator-activated receptor gamma (PPARg) signaling pathway (AID 743094; active = well fitted activation curve with a large enough effect in the signal ratio in the repeat runs, not every such curve was filed as active; the % refers to the signal ratio); details: HEK293H PPARg-UAS-bla, beta-lactamase FRET ratio, 17 h; series mostly up to 57 µM
In short: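 Agonism was assessed in a beta-lactamase reporter system, HEK293H cells with a stably integrated UAS-bla construct under PPARg control; the 17 h treatment at 37C preceded a 1 h room-temperature FRET substrate read.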

[19] = qHTS assay to identify small molecule antagonists of the estrogen receptor alpha (ER-alpha) signaling pathway using the BG1 cell line (AID 743080; calls by dose curve;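 also: BG1 cells stimulated with 17beta-estradiol alongside compound; nearly all actives have a fitted effect of over 25% in size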); details: BG1Luc4E2 ERE-luciferase antagonist mode, luminescence; series mostly up to 70.3 µM
In short: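 Readout is ONE-Glo luminescence, taken 30 min at room temperature after reagent addition, preceded by a CellTiter-Fluor viability read; BG1-Luc-4E2 cells had received compound and 17beta-estradiol for 21.5 h at 37 C.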

Chain of Peroxisome proliferator-activated receptor gamma (Homo sapiens) (P37231 whole entry, looked up): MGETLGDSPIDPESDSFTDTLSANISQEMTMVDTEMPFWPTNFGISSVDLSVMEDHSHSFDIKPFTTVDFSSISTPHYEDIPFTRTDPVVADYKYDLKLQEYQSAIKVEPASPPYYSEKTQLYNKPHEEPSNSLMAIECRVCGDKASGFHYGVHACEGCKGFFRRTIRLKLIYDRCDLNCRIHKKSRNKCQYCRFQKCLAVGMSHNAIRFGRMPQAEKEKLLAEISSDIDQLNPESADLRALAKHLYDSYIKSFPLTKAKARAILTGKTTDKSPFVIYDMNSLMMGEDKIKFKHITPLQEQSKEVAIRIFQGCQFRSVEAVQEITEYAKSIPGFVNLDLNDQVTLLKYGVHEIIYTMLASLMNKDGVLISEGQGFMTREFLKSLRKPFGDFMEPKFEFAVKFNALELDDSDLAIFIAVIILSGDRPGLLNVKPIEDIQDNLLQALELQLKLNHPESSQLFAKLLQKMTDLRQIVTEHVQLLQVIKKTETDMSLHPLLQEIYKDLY
Chain of Aromatase (Homo sapiens) (P11511 whole entry, looked up): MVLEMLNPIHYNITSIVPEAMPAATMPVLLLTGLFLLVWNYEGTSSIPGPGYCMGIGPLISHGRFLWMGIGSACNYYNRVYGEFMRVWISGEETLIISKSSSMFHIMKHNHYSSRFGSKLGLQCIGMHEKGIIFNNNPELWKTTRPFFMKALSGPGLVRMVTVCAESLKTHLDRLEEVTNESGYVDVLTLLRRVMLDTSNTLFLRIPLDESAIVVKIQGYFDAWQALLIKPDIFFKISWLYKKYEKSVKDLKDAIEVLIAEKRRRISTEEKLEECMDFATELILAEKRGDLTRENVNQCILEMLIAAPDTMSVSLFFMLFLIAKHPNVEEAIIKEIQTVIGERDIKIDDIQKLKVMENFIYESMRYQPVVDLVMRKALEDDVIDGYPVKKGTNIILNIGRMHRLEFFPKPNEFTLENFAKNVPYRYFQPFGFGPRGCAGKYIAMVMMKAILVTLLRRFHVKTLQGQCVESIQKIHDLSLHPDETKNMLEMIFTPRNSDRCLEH
Chain of Estrogen receptor (Homo sapiens) (P03372 whole entry, looked up): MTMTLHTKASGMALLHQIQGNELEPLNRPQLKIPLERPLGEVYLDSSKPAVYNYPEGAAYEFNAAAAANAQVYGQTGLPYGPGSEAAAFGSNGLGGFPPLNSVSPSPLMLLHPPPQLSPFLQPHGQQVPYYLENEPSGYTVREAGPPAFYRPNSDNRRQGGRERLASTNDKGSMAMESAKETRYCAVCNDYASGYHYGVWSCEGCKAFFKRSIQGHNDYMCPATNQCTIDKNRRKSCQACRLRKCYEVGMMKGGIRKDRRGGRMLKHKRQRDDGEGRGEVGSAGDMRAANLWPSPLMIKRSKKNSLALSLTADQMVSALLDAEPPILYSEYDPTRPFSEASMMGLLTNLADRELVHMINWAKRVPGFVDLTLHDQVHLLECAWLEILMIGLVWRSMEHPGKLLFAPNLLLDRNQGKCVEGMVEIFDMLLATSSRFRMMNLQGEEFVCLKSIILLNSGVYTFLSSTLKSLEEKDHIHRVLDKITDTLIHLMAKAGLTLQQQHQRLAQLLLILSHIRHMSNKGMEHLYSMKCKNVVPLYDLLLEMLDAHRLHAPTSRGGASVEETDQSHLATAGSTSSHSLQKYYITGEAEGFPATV
Chain of Aryl hydrocarbon receptor (Homo sapiens) (P35869 whole entry, looked up): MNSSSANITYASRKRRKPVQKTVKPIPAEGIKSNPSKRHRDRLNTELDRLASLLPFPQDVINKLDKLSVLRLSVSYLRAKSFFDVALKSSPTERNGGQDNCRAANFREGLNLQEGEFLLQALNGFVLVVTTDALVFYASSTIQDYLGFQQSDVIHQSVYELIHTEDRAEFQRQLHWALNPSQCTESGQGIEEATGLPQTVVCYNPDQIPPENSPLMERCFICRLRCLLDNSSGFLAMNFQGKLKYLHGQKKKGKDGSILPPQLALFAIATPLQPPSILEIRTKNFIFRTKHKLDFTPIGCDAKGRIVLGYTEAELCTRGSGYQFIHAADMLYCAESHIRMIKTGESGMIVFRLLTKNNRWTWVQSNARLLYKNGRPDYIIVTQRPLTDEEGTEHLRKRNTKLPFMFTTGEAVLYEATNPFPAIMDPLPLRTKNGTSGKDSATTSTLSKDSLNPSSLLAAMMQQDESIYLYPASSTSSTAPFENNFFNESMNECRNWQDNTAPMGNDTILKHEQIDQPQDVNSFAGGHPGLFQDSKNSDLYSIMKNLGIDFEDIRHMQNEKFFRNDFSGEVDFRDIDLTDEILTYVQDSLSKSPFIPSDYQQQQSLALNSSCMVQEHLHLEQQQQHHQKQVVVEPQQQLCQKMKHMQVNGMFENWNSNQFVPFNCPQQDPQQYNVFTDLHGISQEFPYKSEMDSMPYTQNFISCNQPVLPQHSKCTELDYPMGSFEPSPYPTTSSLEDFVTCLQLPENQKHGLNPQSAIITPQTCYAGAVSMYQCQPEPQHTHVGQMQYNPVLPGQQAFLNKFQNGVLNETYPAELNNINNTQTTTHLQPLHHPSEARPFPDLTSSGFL

Row | Compound | Potency [1] | Potency [2] | outcome [3] | Potency [4] | outcome [5] | Potency [6] | Potency [7] | Potency (Aromatase (Homo sapiens)) | Potency [8] | Potency [9] | Potency [10] | outcome [11] | Potency [12] | Potency [13] | outcome [14] | outcome [15] | Potency [16] | outcome [17] | outcome [18] | outcome [19]
1 | COc1ccc(N)c(C)c1 | inactive | inactive | inactive | inactive | inactive | inactive | inactive | inactive | inactive | inactive | inactive | inactive | inactive | inactive | inactive | inactive |  |  |  | 
2 | CN(C)c1ccc(O)c2c1C[C@H]1C[C@H]3[C@H](N(C)C)C(=O)C(C(N)=O)=C(O)[C@@]3(O)C(=O)C1=C2O | inactive | inactive | inactive | inactive | inactive | inactive | inactive | inactive | inactive | inactive and 7.7 µM (active) | inactive | inactive | inactive | inactive | inactive |  | inactive |  |  | 
3 | CC(=O)OCc1ccccc1 | inactive | inactive | inactive | inactive | inactive | inactive | inactive | inactive | inactive | inactive | inactive | inactive | inactive | inactive | inactive |  | inactive | inactive |  | 
4 | NC(=S)NNC(N)=S | inactive | inactive | inactive |  | inactive |  | inactive | inactive | inactive | inactive | inactive | inactive | inactive | inactive | inactive |  |  | inactive | inactive | 
5 | O=C(O)c1ccccc1C(=O)O | inactive | inactive | inactive | inactive | inactive | inactive | inactive | inactive | inactive |  | inactive | inactive | inactive | inactive |  | inactive | inactive |  |  | 
6 | C=CCCCCCCCCC(=O)O | inactive | inactive | inactive | inactive | inactive | inactive | inactive | inactive | inactive | inactive | inactive | inactive |  | inactive | inactive | inactive | inactive |  | inactive | 
7 | CCCCCCC=O | inactive | inactive | inactive | inactive | inactive | inactive | inactive | inactive | inactive | inactive | inactive | inactive | inactive | inactive |  | inactive | inactive | inactive |  | 
8 | C=CC(=O)OCCC(=O)O | inactive | inactive | inactive | inactive | inactive | inactive | inactive | inactive | inactive | inactive | inactive | inactive |  | inactive |  | inactive | inactive | inactive |  | 
9 | COc1cc(OC)c(C(=O)CCCN2CCCC2)c(OC)c1 | inactive | inactive | inactive |  | inactive |  | inactive | inactive | inactive | inactive | inactive | inactive |  | inactive |  | inactive |  | inactive |  | 
10 | CCO[Si](CCCN)(OCC)OCC | inactive |  |  | inactive | inactive | inactive | inactive | inactive | inactive |  | inactive | inactive | inactive | inactive | inactive |  | inactive | inactive |  | inactive
